In the library only some 22% were active in any assay of this set; here they are far more common.
CYP2C19 inhib: blockers of cytochrome P450 2C19 activity – biochemical, luminescence, ADME assay, primary screen | P33261 | CYP2C19 Supersomes, luciferin-H EGE luminescence, 30 min | inhibition, % at 5 µM | 96,000 tested, 21% active | AID 778, 2007;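 active means CYP2C19 inhibition above a set limit at 5 µM in the primary screen, cut at about 50% in these data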;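 further: plate controls were negative control wells for no effect and 2.5 mM tranylcypromine positive control for full effect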
Target sequence (P33261 whole entry, looked up): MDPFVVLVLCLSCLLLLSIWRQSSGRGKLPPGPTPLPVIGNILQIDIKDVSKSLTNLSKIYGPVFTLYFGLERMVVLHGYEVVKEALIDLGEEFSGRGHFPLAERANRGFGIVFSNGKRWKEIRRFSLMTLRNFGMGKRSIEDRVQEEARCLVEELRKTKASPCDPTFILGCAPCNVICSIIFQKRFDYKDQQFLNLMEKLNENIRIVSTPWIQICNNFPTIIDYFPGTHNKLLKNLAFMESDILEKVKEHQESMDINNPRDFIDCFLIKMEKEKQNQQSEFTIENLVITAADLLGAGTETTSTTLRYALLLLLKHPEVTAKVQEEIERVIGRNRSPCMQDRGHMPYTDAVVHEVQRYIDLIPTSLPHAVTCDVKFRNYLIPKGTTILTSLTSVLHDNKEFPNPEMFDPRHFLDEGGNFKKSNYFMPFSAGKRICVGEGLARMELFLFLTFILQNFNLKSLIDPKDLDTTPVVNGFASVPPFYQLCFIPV
CYP2C19 activ: human CYP2C19 activators, primary screen, biochemical, luminescence; recombinant CYP2C19, luciferin-H EGE luminescence; active compounds read high; 0 = fully inhibited enzyme, 1 = untreated enzyme; activation factor at 5 µM; 96,000 tested, under 10 active;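 active means activation factor of at least 2 at 5 µM in the primary screen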;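 further: 0 = wells with 2.5 mM tranylcypromine and 1 = vehicle-only wells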
CYP2C9 activ: human CYP2C9 activators, primary screen, biochemical, luminescence | Cytochrome P450 2C9 (Homo sapiens), P11712 | recombinant CYP2C9, luciferin-H conversion; active compounds read high; factor 1 = untreated enzyme, 0 = blocked | activation factor at 5 µM | 96,000 tested, 1.4% active | AID 1024, 2008;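 active means activation factor of 2 or more for CYP2C9 at a 5 µM dose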;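 further: 0 = sulfaphenazole-blocked wells and 1 = vehicle-only wells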
F-actin modifier: modifiers of F-actin cytoskeleton organization, primary screen, imaging, HUVEC, phalloidin staining, high-content imaging. HUVEC TNFa F-actin phalloidin imaging. inhibition, % at 2 µM. 91,000 tested, 0.18% active. AID 836, 2007;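 active means inhibition above the batch mean plus 3 SD and confirmed as a hit by visual image inspection, cut at about 30% in these data, passing the limit was not always enough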
E-sel TNF inh: E-selectin induction blockers in HUVEC – imaging, immunofluorescence, high content, primary screen | HUVEC TNFa-induced E-selectin immunofluorescence | inhibition, % at 2 µM | 120,000 tested, 0.71% active | AID 1246, 2008;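 active means inhibition above the batch mean plus 3 SD, and confirmed as a hit on visual image review, cut at about 43% in these data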;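 further: 0% = TNF-stimulated DMSO wells and 100% = unstimulated control wells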
CYP2C9 inhib: blockers of cytochrome P450 2C9 activity – biochemical, luminescence, ADME assay, primary screen. P11712. CYP2C9 Supersomes, luciferin-H conversion. inhibition, % at 5 µM. 96,000 tested, 20% active. AID 777, 2007;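 active means blocking of liver enzyme CYP2C9 beyond about 50% at 5 µM, limit read from the data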
* marks the source's active call; other numbers are inactive results; · = not tested or not shown.

SMILES	CYP2C19 inhib	CYP2C19 activ	CYP2C9 activ	F-actin modifier	E-sel TNF inh	CYP2C9 inhib
COc1cc(-c2nc(-c3ccccc3)c(-c3cccs3)[nH]2)cc(OC)c1OC	33	0.7	0.5	3	·	49
COc1ccc([N+](=O)[O-])cc1COc1cc(C)cc2oc(=O)cc(-c3ccccc3)c12	75*	0.3	0.1	-7	43	92*
CCCC(=O)NC(Nc1ccc(S(=O)(=O)Nc2ncccn2)cc1)(C(=O)OCC)C(F)(F)F (stereo not given)	-3	1	0.9	17	6	14
Cc1ccc(C)c(N2CCN(C(=O)CCCOc3cc(=O)n(C)c4ccccc34)CC2)c1	94*	0.1	0.1	2	7	90*
CC(C)NC(=O)c1ccccc1NC(=O)CCc1ccccc1	·	·	·	0	2	·
c1ccc2[nH]c(CN3CCN(c4ncnc5c4oc4ccccc45)CC3)nc2c1	38	0.6	0.4	-28	·	55*
CC(C)(C)c1ccc(OCCCNCc2ccccc2)cc1	·	·	·	·	95*	·
N#Cc1nc(COc2ccc(Cl)cc2)oc1N1CCN(Cc2ccccc2)CC1	40	0.6	0.5	6	·	53*
O=C(C1CCCN1S(=O)(=O)c1cccc2cccnc12)N1CCn2c1nc1ccccc12 (stereo not given)	0	1	0.4	7	·	58*
O=S(=O)(c1cccs1)N1CCN(Cc2nc3ccccc3s2)CC1	85*	0.2	0.2	-13	-19	83*
CCOC(=O)Cn1nnnc1C(CC)N(Cc1cccs1)Cc1cc2cc(C)ccc2[nH]c1=O (stereo not given)	95*	0.1	0.2	-23	14	85*
CC1(C(=O)NC2CCCC2)CCC(=O)N1Cc1ccccc1Cl (stereo not given)	14	0.9	2.3*	0	12	-125
Cn1nnc2cc(C(=O)N3CCSCC3)ccc21	-4	1	1.1	4	-11	-5
COc1cc(S(=O)(=O)N2CCC(O)(c3cccc(C(F)(F)F)c3)CC2)ccc1-n1cnnn1	32	0.7	0.4	2	-15	64*
COc1ccc(OC)c(S(=O)(=O)N2CCC(C(=O)Nc3cccc(C)c3)CC2)c1	88*	0.1	1.3	-3	10	-32
CC1CCC2(CC1)NC(=S)N(c1ccccc1)N2 (stereo not given)	54*	0.5	0.9	22	6	9
CC(=O)c1c(C)[nH]c(C(=O)OCC(=O)N2CCN(S(=O)(=O)c3ccc(C)cc3C)CC2)c1C	61*	0.4	0.5	5	5	50*
Cc1ccccc1Nc1nc(N)nc(COc2ccc(C#N)cc2)n1	·	·	·	·	26	·
COc1[nH]c(/N=C/c2ccccc2)c(C#N)c1C#N	15	0.8	0.3	-5	-5	75*
CC(=O)Nc1ccc(NC(=O)COC(=O)Cc2cccs2)cc1	11	0.9	0.9	-9	3	10
COc1cc(CC(=O)OCC(=O)Nc2cc(S(=O)(=O)N3CCCC3)ccc2Cl)cc(OC)c1OC	-14	1.1	1.5	5	7	-48
COc1cccc(C(=O)NC2CCN(C(=O)N3CCCCC3)CC2)c1	7	0.9	0.9	50	-11	6
Cc1ccc(C(=O)Nc2ccc(Cc3ccncc3)cc2)cc1[N+](=O)[O-]	91*	0.1	0.1	13	-1	90*
COC(=O)c1ccccc1NC(=O)C(C)NS(=O)(=O)c1ccc(OC)cc1 (stereo not given)	57*	0.4	0.9	2	8	13
O=c1c2ccccc2nc(-c2ccc(Br)cc2)n1Cc1ccccc1	36	0.6	0.2	3	18	83*
SMILES	CYP2C19 inhib	CYP2C19 activ	CYP2C9 activ	F-actin modifier	E-sel TNF inh	CYP2C9 inhib
CCOC(=O)c1[nH]c(C)c(C(=O)c2cc(F)ccc2F)c1C	95*	0.1	0.1	-15	-9	93*
O=C(CCN1C(=O)c2ccccc2C1=O)NC(=S)Nc1cccc(Cl)c1	26	0.7	0.6	-4	4	42
CCOc1ccc(Cc2nnc(SCC(N)=O)n2C)cc1	4	1	0.9	-5	8	13
Cc1cccc(C)c1N1CCN(c2nc(N(C)C)oc(=O)c2C#N)CC1	95*	0.1	0.3	13	9	74*
O=C1CCCc2c1[nH]c1ccccc21	-2	1	2.2*	-42	-21	-119
O=C(Nc1ccc(S(=O)(=O)N2CCOCC2)cc1)c1cccs1	15	0.9	0.9	·	12	9
COc1ccc(N2C(=O)c3ccc(C(=O)OC(C)C)cc3C2=O)cc1	·	·	·	-6	-13	·
Cc1cc(N2C(=O)C3C4c5ccccc5C(c5ccccc54)C3C2=O)no1 (stereo not given)	80*	0.2	0.4	-16	-22	59*
CCOC(=O)N1CCC(NC(=O)c2ccc(CS(=O)(=O)c3ccccc3C)o2)CC1	-9	1.1	0.2	25	·	77*
Cc1ccc(Cc2c[nH]c(=S)s2)cc1	·	·	·	·	-8	·
C=CCn1c(SCc2nc3ccccc3[nH]2)nnc1-c1ccccn1	97*	0	0.8	29	-22	19
CCOC(=O)C1=C(N)OC2=C(C(=O)CC(C)(C)C2)C1c1cccs1 (stereo not given)	·	·	·	-2	-9	·
Cc1cc(C(=O)NCCCn2ccnc2)cs1	88*	0.1	0.3	-9	-8	66*
CCC(C)NC(=O)C1CCC(=O)N(c2ccc3c(c2)OCO3)C1c1ccc(OC)cc1 (stereo not given)	39	0.6	0.7	-7	·	26
CCOC(=O)Cn1c(CN2CCOCC2)nc2c1c(=O)[nH]c(=O)n2C	·	·	·	-14	·	·
CCc1nnc(NC(=O)CSc2nnc3ncccn23)s1	68*	0.3	0.6	-4	-3	35
COc1cccc(/C(O)=C2/C(=O)C(=O)N(c3ccccn3)C2c2ccc(OC)c(OC)c2)c1 (stereo not given)	6	0.9	0.8	15	-27	18
Cn1c(=O)oc2cc(S(=O)(=O)N3CCCC(C(=O)NCc4cccs4)C3)ccc21 (stereo not given)	24	0.8	0.7	-2	9	27
CN(C)c1ccc(C(=O)OCc2ccc(Br)cc2)cc1	48	0.5	0.9	8	-5	12
O=c1oc2ccccc2c(NCCc2ccccc2)c1[N+](=O)[O-]	·	·	·	·	20	·
O=C(NCCCn1ccnc1)NC(C(F)(F)F)C(F)(F)F	80*	0.2	0.3	·	-2	68*
CCn1c(SCC(=O)OC)nnc1-c1ccncc1	·	·	·	6	-15	·
COc1ccc(-c2ccc(OC)cc2C(=O)O)cc1	5	1	1.1	-2	16	-8
CC(c1ccccc1F)n1cc(C(=O)NCCc2ccco2)nn1 (stereo not given)	35	0.6	0.4	9	·	58*
Cc1ccccc1OCC(=O)NCC1CCCO1 (stereo not given)	45	0.5	1	2	-30	1
COc1ccc(Cl)cc1N(CC(=O)Nc1ccccc1SC)S(C)(=O)=O	92*	0.1	0.1	-5	21	86*
Cc1nn(-c2ccccc2)c2sc(C(=O)OCc3nnc(-c4ccccc4)o3)cc12	2	1	0.5	3	3	55*

Source: PubChem
